PAFAH2 FP inh: inhibitors of human PAFAH2. Q99487. recombinant PAFAH2, FP-rhodamine activity probe, fluorescence polarization. inhibition, % at 3.39 µM. 340,000 compounds, 0.99% hits. AID 492956;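 active = inhibition above the mean over all tested compounds plus 3 SD, cut at about 30% in these data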;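 note: inhibitors block probe labeling of enzyme so polarization drops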
pPAFAH inh: pPAFAH (human) enzyme inhibition | Q13093 | recombinant pPAFAH, FP-rhodamine probe fluorescence polarization | inhibition, % at 3.39 µM | 330,000 compounds, 1.5% hits;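 active = inhibition above the mean inhibition across the screen plus 3 SD, cut at about 25% in these data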;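 note: inhibitors block binding of the rhodamine activity-based probe so polarization drops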
Rin1 Abl inh: human Rin1-Abl interaction inhibition; AID 588664; 360,000 compounds, 0.4% hits; P00519+Q13671; TR-FRET Rin1/Abl binding, biochemical; inhibition, % at 7.35 µM; in the data active = inhibition above about 5%, passing the limit was not always enough
E coli Lon inh: inhibits E. coli Lon protease; inhibition, % at 7.94 µM; 360,000 compounds, 0.42% hits; P0A9M0; purified E. coli Lon protease, fluorescence polarization; in the data active = inhibition above about 13%, passing the limit was not always enough
PAFAH1B2 inh: blocks human PAF acetylhydrolase 1b catalytic subunit 2 | 340,000 compounds, 1.2% hits | recombinant PAFAH1B2, FP-rhodamine activity probe, fluorescence polarization | inhibition, % at 3.39 µM | P68402;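 active = inhibition above the mean of all tested compounds plus 3 SD, cut at about 24% in these data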
Target sequence (P68402 whole entry, looked up): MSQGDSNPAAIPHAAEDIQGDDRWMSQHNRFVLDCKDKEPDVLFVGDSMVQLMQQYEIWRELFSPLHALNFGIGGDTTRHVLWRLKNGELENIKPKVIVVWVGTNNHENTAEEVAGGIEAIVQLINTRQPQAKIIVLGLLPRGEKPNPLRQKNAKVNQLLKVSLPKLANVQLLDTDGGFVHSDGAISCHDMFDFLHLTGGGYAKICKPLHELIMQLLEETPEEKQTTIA
PAFAH1B3 inh: blocks human PAF acetylhydrolase 1B catalytic subunit 3. 340,000 compounds, 0.28% hits. Q15102. recombinant PAFAH1B3, FP-rhodamine probe, fluorescence polarization. inhibition, % at 3.39 µM. AID 492972;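 active = inhibition above the screen-wide average of all tested compounds plus 3 SD, cut at about 25% in these data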
Target sequence (Q15102 whole entry, looked up): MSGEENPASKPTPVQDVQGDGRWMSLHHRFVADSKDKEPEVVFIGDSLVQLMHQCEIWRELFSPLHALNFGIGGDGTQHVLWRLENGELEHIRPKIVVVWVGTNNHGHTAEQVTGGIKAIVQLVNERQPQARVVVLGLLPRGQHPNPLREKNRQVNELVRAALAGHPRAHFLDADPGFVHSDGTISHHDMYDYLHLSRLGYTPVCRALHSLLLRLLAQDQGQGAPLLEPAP
Rin1-Abl confirm: confirmation of inhibitors of human Rin1-Abl interaction; shares compounds with Rin1 Abl inh; TR-FRET Rin1-Abl binding, purified proteins; inhibition, % at 7.35 µM; 1,300 compounds, 49% hits; AID 602124
GFP quencher: counter-screen for Rin1-Abl inhibitors: GFP fluorescence quenchers; shares compounds with Rin1 Abl inh; inhibitors/quenchers counterscreen; inhibition, % at 6.75 µM; 1,300 compounds, 8.5% hits; AID 602125;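 note: ABL1-eGFP fusion protein alone without its partner RIN1-SBP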
GFP quench DR: GFP fluorescence interference dose response; shares compounds with Rin1 Abl inh; GFP fluorescence interference/quenching counterscreen; IC50, µM; 230 tested, under 10 active; AID 602182; call rule not given here;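 note: ABL1-eGFP fusion protein alone without its RIN1 binding partner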
E coli Lon conf: E. coli Lon inhibition confirmation. shares compounds with E coli Lon inh. AID 602230. inhibition, % at 7.94 µM. purified E. coli Lon, fluorescence polarization. 1,400 compounds, 31% hits; in the data active = inhibition above about 16%
A number is an active result; 0 = inactive; - = not tested or not shown; + = active, no number. Compounds with a hit are over-represented: about 3.1% of the library has one in this group of screens. Cut-off read from the data, not from the text of the source, unless noted: active = inhibition above about 6.5%; inactive = the rest.

SMILES	PAFAH2 FP inh	pPAFAH inh	Rin1 Abl inh	E coli Lon inh	PAFAH1B2 inh	PAFAH1B3 inh	E coli Lon conf	others
COc1ccc(OCC(=O)N2CCCC(N3CCN(c4ccccc4C)CC3)C2)cc1 (stereo unspecified)	0	0	0	134	0	0	0
CN1CCc2cc(O)cc3c2[C@H]1Cc1ccc(O)c(O)c1-3	0	0	0	0	0	0	-
CC(=O)n1cc(C=C2C(=O)NC(=O)NC2=O)c2ccccc21	0	0	0	0	0	0	-
COc1ccc(-n2nnnc2C(c2cccs2)N2CCC(n3c(=O)[nH]c4ccccc43)CC2)cc1 (stereo unspecified)	-	-	0	0	-	-	-
O=c1oc2ccccc2c(O)c1[C@H]1c2ccc(O)cc2Oc2c1c(=O)oc1ccccc21	0	0	0	18	0	0	17
C[C@]12CCC3C(CC[C@H]4C[C@H](O)CC[C@]34C)C1C[C@@H](O)[C@H]2O (stereo partly specified)	-	-	0	0	-	-	-
O=c1cc(C(F)(F)F)c2cc3c4c(c2o1)CCCN4CCC3	0	26	0	+	0	0	167
NC1=C([N+](=O)[O-])C(c2ccc3c(c2)OCO3)c2c(c3ccccc3oc2=O)O1 (stereo unspecified)	-	0	-	-	-	-	-
CC[C@H](OC(C)=O)C(C[C@H](C)N(C)C)(c1ccccc1)c1ccccc1	0	0	6.8	0	0	0	-	Rin1-Abl confirm=8.4;GFP quencher=0
Cn1ncnc2c(=O)n(C)c(=O)nc1-2	59	0	29	0	51	75	-	Rin1-Abl confirm=48;GFP quencher=0;GFP quench DR=0
S=P(NCCNP(=S)(N1CC1)N1CC1)(N1CC1)N1CC1	0	-	0	0	0	0	-
CCOc1cccc(=NC2CCCCC2)c2c(C)n(C)c(C)c12	-	0	0	90	-	-	0
COc1ccc(OC(=O)N(C)C[C@@H]2OCc3ccccc3-c3c(n(C)c4ccccc34)C(=O)N([C@H](C)CO)C[C@@H]2C)cc1	-	-	0	0	-	-	-
CCC(C)NC(=O)c1c(N)n(Cc2ccc3c(c2)OCO3)c2nc3ccccc3nc12 (stereo unspecified)	0	0	8.5	0	0	0	-	Rin1-Abl confirm=0;GFP quencher=0
CCC(=NC(C)c1ccccc1)c1c(O)[nH]c(=O)[nH]c1=O (stereo unspecified)	0	0	0	21	0	0	0
COC(=O)CCCCC1SCC(NC(=O)c2ccccc2)C1Cl (stereo unspecified)	0	0	9.2	0	0	0	-	Rin1-Abl confirm=14;GFP quencher=0
COc1cccc2c1C(=O)c1c(O)c3c(c(O)c1C2=O)CC(O)(C(C)=NO)CC3OC1CC(N)C(O)C(C)O1 (stereo unspecified)	42	-	0	+	45	30	+
Cc1cc2c(C(F)(F)F)cc(=O)oc2c2c1NCCC2	0	0	0	65	0	0	62
c1ccc2oc(-c3ccc4c(c3)CNCc3cnnn3-4)cc2c1	-	-	0	0	-	-	-
CCc1nn2c(=O)c(F)c(N3CCNCC3)nc2s1	-	-	0	0	-	-	-
O=c1c2ccccc2nc(CSc2ncnc3nc[nH]c23)n1-c1ccccc1	0	0	7.6	0	0	0	-	Rin1-Abl confirm=0;GFP quencher=0
S=C(NCCc1ccccc1)N1Cc2ccccc2-n2nncc2C1	-	-	0	0	-	-	-
Nc1ccc2ccc3cccc[n+]3c2c1	0	0	0	+	0	0	+
COc1ccc(OC(=O)N(C)C[C@H]2OCc3cnnn3CCCC(=O)N([C@H](C)CO)C[C@@H]2C)cc1	-	-	0	0	-	-	-
O=[N+]([O-])c1ccc(N2CCOCC2)c2c1no[n+]2[O-]	-	-	0	29	-	-	0
SMILES	PAFAH2 FP inh	pPAFAH inh	Rin1 Abl inh	E coli Lon inh	PAFAH1B2 inh	PAFAH1B3 inh	E coli Lon conf	others
CN1CCc2cc3c(c4c2C1Cc1ccccc1-4)OCO3 (stereo unspecified)	0	29	0	148	0	0	99
CC(C)(C)n1nnnc1C(c1ccnc2ccccc12)N1CCC2(CC1)C(=O)NCN2c1ccccc1 (stereo unspecified)	-	-	0	0	-	-	-
CCCN1CCc2cc(O)cc3c2[C@H]1Cc1ccc(O)c(O)c1-3	0	0	11	0	0	0	-	Rin1-Abl confirm=12;GFP quencher=8.6
Cn1cc(C=C2C(=O)NC(=O)NC2=O)c2ccccc21	0	0	0	117	0	0	+
CCC(C)NC(=O)c1c(N)n(CC2CCCO2)c2nc3ccccc3nc12 (stereo unspecified)	0	0	5.7	0	0	0	-	Rin1-Abl confirm=0;GFP quencher=0
Nc1ccc2nonc2c1[N+](=O)[O-]	0	0	0	193	0	0	+
CC1CC2(C)C(CCC3C2CCC2(C)C(OP(=O)(N4CC4)N4CC4)CCC32)CC1=O (stereo unspecified)	0	-	0	0	0	0	-
Cc1cc(Br)cn2c(CC(=O)N3CCCCC3)c(-c3ccc(F)cc3)nc12	-	-	-	0	-	-	-
CNC(=O)Oc1cccc(-c2cn3cc(OC(=O)NC)ccc3n2)c1	0	0	0	35	0	0	0
CC1=C(O)C(=O)C=C2C1=CC=C1C2(C)CCC2(C)C3CC(C)(C(=O)O)CCC3(C)CCC12C (stereo unspecified)	0	-	0	0	0	0	-
O=c1[nH]c2ccccc2n1C1CCN(Cc2ccc(-c3[nH]c4cc5ncnc5cc4nc3-c3ccccc3)cc2)CC1	-	-	-	0	-	-	-
CC(C)CCNC(=O)c1c(N)n(CC2CCCO2)c2nc3ccccc3nc12 (stereo unspecified)	0	0	0	0	0	0	-
O=[N+]([O-])c1ccc(N2CCCCCC2)c2nonc12	0	0	0	61	0	0	21
Oc1cc(Cl)c(Cl)c(Cl)c1Cl	0	-	0	49	0	0	0
O=[N+]([O-])c1ccc(N2CCCCC2)c2ncccc12	0	0	0	0	0	0	-
COC(=O)C(O)(c1ccc(NC(=O)c2ccccc2)cc1)C(F)(F)F (stereo unspecified)	0	0	0	0	0	0	-
C[C@]1(O)CCC2C3CC[C@H]4C[C@@H](OC(=O)[C@@H](N)CCCCN)CC[C@]4(C)C3CC[C@@]21C (stereo partly specified)	-	-	0	0	-	-	-
Nc1c(C(=O)NCCN2CCOCC2)c2nc3ccccc3nc2n1Cc1ccccc1	0	0	0	0	0	0	-
